# The entries come from a sample that favours hits as a whole.
# ClpP mod – qHTS Assay for Activators of ClpP | Potency, µM (doses to about 57.5 µM), for the others: at the top dose activity change, negative = active | ATP-dependent Clp protease proteolytic subunit (Bacillus subtilis (strain 168)), P80244 | AID 651965, 2013 | purified B. subtilis ClpP, FRET peptide cleavage, 20 min | hit rate 1.9% among 340,000; active = well fitted falling curve with a large enough effect; note: the source files actives as falling curves though it sought activators and does not explain the sign; nearly all actives have a fitted effect of over 65% in size
#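 FRET quenching reversal measured ClpP activation: 10 microg/mL B. subtilis ClpP at pH 8 with the FRET-FV decapeptide, read at 430 nm after 320 nm excitation. The 20-min minus 0-min signal was scaled between DMSO/no-enzyme wells and ADEP (5.8 microM final).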
# GALK inh – qHTS Assay for Inhibitors of Human Galactokinase (GALK); Potency, µM (doses to about 57.5 µM), for inactives: at the top dose activity change, negative = inhibition, usual class: inhibitors; hit rate 0.007% among 270,000; AID 1868, 2009; P51570; Purified GALK, Kinase-Glo residual ATP luminescence; note: % is set by controls: 0 for no effect and ±100 for the full control effect
#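 Galactose (100 uM) and ATP (35 uM) were turned over by 5 nM GALK for 1 h at RT. Kinase-Glo Plus then converted the remaining ATP into a luminescent signal.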
# Eya2 inh – qHTS Assay for Inhibitors of the Phosphatase Activity of Eya2; Protein phosphatase EYA2 (Homo sapiens), O00167; recombinant Eya2, OMFP fluorescence dephosphorylation (OMFP is methylfluorescein phosphate); Potency, µM (top dose mostly 76.9 µM), for inactives: top-dose activity, negative = inhibition, actives largely listed as inhibitors; hit rate 0.006% among 330,000; note: % is set by controls: 0 for no effect and ±100 for the full control effect
# Target sequence (O00167 whole entry, looked up): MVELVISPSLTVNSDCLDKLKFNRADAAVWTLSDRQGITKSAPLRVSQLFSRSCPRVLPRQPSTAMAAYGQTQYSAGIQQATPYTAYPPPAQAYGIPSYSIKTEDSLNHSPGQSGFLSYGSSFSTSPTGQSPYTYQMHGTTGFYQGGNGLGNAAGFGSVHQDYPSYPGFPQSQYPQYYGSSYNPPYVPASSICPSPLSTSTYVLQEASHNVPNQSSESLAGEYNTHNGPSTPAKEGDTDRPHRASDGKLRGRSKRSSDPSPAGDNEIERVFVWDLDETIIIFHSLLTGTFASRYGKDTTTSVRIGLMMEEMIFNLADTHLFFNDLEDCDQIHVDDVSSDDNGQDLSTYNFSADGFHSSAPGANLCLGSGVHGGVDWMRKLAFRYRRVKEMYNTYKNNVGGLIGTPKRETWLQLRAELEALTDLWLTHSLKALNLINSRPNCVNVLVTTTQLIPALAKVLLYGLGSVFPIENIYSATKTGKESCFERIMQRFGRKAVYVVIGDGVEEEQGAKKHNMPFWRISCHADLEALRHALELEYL
#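 Eya2 (0.2 uM) preincubated 10 min at ambient with compound, then OMFP substrate added at 50 uM; 10 min reaction in 50 mM HEPES pH 7.5, 50 mM NaCl, 5 uM MgCl2, 0.05% BSA, 1 mM DTT. Fluorescence read at Ex 485/Em 525 nm.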
# USP2a block – qHTS Assay for Inhibitors of Ubiquitin-specific Protease USP2a Using CHOP2 as the Reporter; Ubiquitin carboxyl-terminal hydrolase 2 (Homo sapiens), O75604; USP2 core, Ub-CHOP2 coupled fluorogenic reporter, 485/531; Potency, µM (titrated, usually from 38.3 µM), without a hit: at the highest dose activity change, negative = inhibition, actives largely listed as inhibitors; hit rate 0.01% among 330,000; AID 463254, 2010;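 note: plate controls were DMSO wells for no effect and full inhibition by NEM control for full effect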
#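 Deubiquitinase activity read as fluorescence (485/531 nm) after Ub-CHOP2 cleavage activates the enterokinase reporter on its substrate; USP2 core 10nM, Ub-CHOP2 and substrate 25nM each, 30min compound preincubation then 60min RT; data normalized to NEM, curves fitted.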
# ClpP inh valid – qHTS Assay for Activators of ClpP: Hit Validation of Inhibitors | Potency, µM (doses to about 57.5 µM), for the others: at the top dose activity change, negative = inhibition, hits mostly inhibitors | AID 743245, 2014 | shares compounds with ClpP mod | purified B. subtilis ClpP, FRET-FV substrate cleavage, 20 min | hit rate 40% among 470; note: % is set by controls: 0 for no effect and ±100 for the full control effect; nearly all actives have a fitted effect of over 70% in size
# The depositor's hits bear a star; x = not tested or not shown. Unless noted, calls come from the whole dose curve; as a rule, active = well fitted curve in the direction sought with a large enough effect; inconclusive = small, poorly fitted or top-dose-only effect, or another doubt; inactive = no such curve, though single readings can be large; an effect the other way counts as inactive or inconclusive. Potency is the fitted concentration of half-maximal effect.
SMILES,ClpP mod,GALK inh,Eya2 inh,USP2a block,ClpP inh valid
CC1Cc2cc(S(=O)(=O)CCC(=O)Nc3ccc(OC(F)(F)F)cc3)ccc2N1C(=O)C1CC1 (stereo not given),2%,x,x,x,x
CCOc1ccc(S(=O)(=O)Nc2ccc(C(=O)N3CC(C)OC(C)C3)cc2)cc1 (stereo not given),5.6µM*,x,9%,5%,0%
CCOc1ccc2oc(C(=O)OCC(=O)N3CC(C)OC(C)C3)c(C)c2c1 (stereo not given),4%,x,-9%,-1%,x
Cc1ccc(NC(=O)C2CCN(S(=O)(=O)c3ccc(Cl)c(C(F)(F)F)c3)CC2)nc1,x,x,20%,0%,x
Cn1c(C(=O)NCCC2=CCCCC2)cc2c(=O)n3ccccc3nc21,7.9µM*,0%,7%,2%,-16%
O=C1NC(c2ccco2)Nc2ccccc21 (stereo not given),10µM*,2%,2%,2%,24µM*

# Bioassay records: PubChem BioAssay, National Center for Advancing Translational Sciences (NCATS)
